# Among all 48,000 compounds or so, about 13,000 (27%) showed an effect of 50% or more. The list shows a part of the results.
# Tested on: Wolbachia pipientis
# Experiment: Anti-Wolbachia Cell-Based Screen
# Format: functional
# Design: scale not given: in the data most compounds retested in dose-response had high values
# Details: 5 µM
row,Compound,Percent Effect
1,O=C(Nc1ccc(-c2ccco2)cc1)C1CCCN(Cc2ccon2)C1 (stereo not drawn),13.81%
2,O=C(NCCNC(=O)c1ccc(Br)cc1)c1ccc(O)cc1,3.17%
3,Cc1ccnc2c1NC(=O)CN2C(=O)CCC(F)(F)F,-8.698%
4,CN(C)Cc1cnc2n1CCN(C(=O)Cc1ccsc1)CC2.O=C(O)C(F)(F)F,-7.652%
5,Cc1ccc(N2CCCN(C(=O)C(C)OCC3CC3)CC2)nn1 (stereo not drawn),-0.6%
6,Cc1ccc(N2CC3(CCN(Cc4nccn4C)C3)CC2=O)s1.O=C(O)C(F)(F)F (stereo not drawn),20.39%
7,COc1ccc(CNC(=O)NCc2cc(C)oc2C)cc1,2.864%
8,Cn1cc(C2CCCN2C(=O)CS(=O)(=O)C2CCCC2)cn1 (stereo not drawn),4.822%
9,Cc1nn(C)c(C)c1CNC1CCOc2ccccc21 (stereo not drawn),-9.351%
10,CS(=O)(=O)Cc1nc(C2CC2)nn1-c1ccccn1,-14.62%
11,CSC(C)C(=O)NCc1ccc(-n2cncn2)nc1 (stereo not drawn),-9.599%
12,COc1ccc(C)cc1-n1cnnc1CC1CCNCC1,5.267%
13,CS(=O)(=O)N1CCc2[nH]nc(Cc3cccs3)c2C1,98.95%
14,O=C(c1ccnnc1)N1C[C@@H](OCC2CCCC2)[C@H]2OCCC[C@H]21,-2.599%
15,c1cc(CNc2nnc(Cc3ccsc3)o2)cs1,-17.73%
16,CSc1ccc(C(=O)C2CCCN(C(=O)CCn3cncn3)C2)cc1 (stereo not drawn),108%
17,CCc1ccc(S(=O)(=O)N2CCCC3(CCCN3S(C)(=O)=O)C2)cc1 (stereo not drawn),114.6%
18,CN(Cc1csc(-c2cccs2)n1)Cc1cccnc1N,16.69%
19,COCCN1CC2(CCC1=O)CCN(Cc1nnc(C)o1)CC2,2.828%
20,CC(C)OCCN1CCN(C(=O)c2cccc(CC#N)c2)CC1,4.967%
21,COc1ccccc1CC(NC(=O)N1CCC[C@@H]1CO)C(C)C (stereo partly drawn),-5.452%
22,CCc1n[nH]c(C2CN(CC(=O)N(C)Cc3ccco3)CCO2)n1 (stereo not drawn),-22.35%
23,Cc1cc(-c2nn(C)c(Cl)c2CN2CCOCC2CC(N)=O)no1 (stereo not drawn),-10.25%
24,NC(=O)Cn1cc(NC(=O)N2CCCC2)cn1,-13.27%
25,Cc1cc(NCc2cc3n(n2)CCCN(C(=O)C2CCC2)C3)nc(N)n1,111.3%

row,Compound,Percent Effect
1,CS(=O)(=O)N1CCO[C@@H]2CCN(Cc3ccncc3)CC[C@H]21.O=C(O)C(F)(F)F.O=C(O)C(F)(F)F,114.1%
2,Cc1ccc(CN2C[C@@H]3CCCO[C@@H]3[C@H](NC(=O)CC3CC3)C2)s1.O=C(O)C(F)(F)F,2.329%
3,Cc1ccc(N2CCC(C(=O)O)(n3ccc(C(C)C)n3)CC2)nn1,-12.67%
4,CC1(C(=O)N2CCN(c3ncccn3)CC2)CNCCO1 (stereo not drawn),48.6%
5,COc1ccc(F)cc1CN1CCC(O)(CN2CCCCC2)C1 (stereo not drawn),8.228%
6,Cc1ccc(SCCN(C)C(=O)c2cn(CCN)nn2)cc1,1.127%
7,Cc1cc(C(=O)NCc2ccc(N3CCCC(C(N)=O)C3)cc2)[nH]n1 (stereo not drawn),-1.321%
8,Cc1nccn1-c1ccc(CNS(=O)(=O)N2CCCCC2C)cn1 (stereo not drawn),6.496%
9,FC1(F)CCN(Cc2ccncc2)CC12CCN(c1cnccn1)C2.O=C(O)C(F)(F)F.O=C(O)C(F)(F)F.O=C(O)C(F)(F)F (stereo not drawn),91.26%
10,CC(C)(C)OC(=O)NC(C)(C)c1noc(CSc2ccccn2)n1,18.32%
11,O=C(Cn1c(=O)n(Cc2ccco2)c2ncccc21)Nc1ccccn1,-4.791%
12,CCOCC1CN(C(=O)Cc2ccsc2)Cc2ccnn2C1.O=C(O)C(F)(F)F (stereo not drawn),4.742%
13,CC(C)(C)c1ccc(C2(C(=O)NCCCS(C)(=O)=O)CC2)cc1,-6.927%
14,CCCC(NC(=O)c1cc(C2CC2)[nH]n1)c1nnc2ccccn12 (stereo not drawn),4.911%
15,Cc1nnc(CN2CCOC(c3ccc(Cl)c(Cl)c3)C2)o1 (stereo not drawn),7.568%
16,Cc1cnn(C2CCCN(C(=O)C3=NN(C)C(=O)CC3)C2)c1 (stereo not drawn),5.956%
17,COc1cccc(CN2CCN(CC(C)C)C(=O)C2C)c1O (stereo not drawn),-13.51%
18,CC(C)=CCNC1CCCN(c2ccc(C)nn2)C1 (stereo not drawn),-19.9%
19,NC(=O)c1csc(C(=O)N2CCCC(n3cccn3)C2)c1 (stereo not drawn),118.9%
20,NC(=O)CN1C(=O)CO[C@H]2CN(Cc3ccc(Cl)cc3)C[C@H]21,-3.813%
21,O=C(Nc1ccc(-n2ccnc2)c(F)c1)C1CCN(C(=O)C2CC2)CC1,-14.41%
22,CN1C(=O)COc2ccc(C(=O)Cn3cnc4ccccc4c3=O)cc21,102.3%
23,CN(Cc1ccc2c(c1)OCO2)Cc1nc(-c2ccco2)no1,2.905%
24,CN1CCN(C(=O)c2ncn3c2CN(C)S(=O)(=O)c2ccccc2-3)CC1.O=C(O)C(F)(F)F,82.4%
25,O=C(CC1CCC2(CC1)CCN(Cc1cccnc1)CC2)N1CC=CC1.O=C(O)C(F)(F)F.O=C(O)C(F)(F)F,82.49%

row,Compound,Percent Effect
1,Cc1ccc(CN2C[C@H]3CN(C(=O)c4ccno4)CCN3C2=O)cc1,-7.285%
2,Cc1cc(N2CCN(C(=O)c3cc(Cl)c[nH]3)CC2)nc(N)n1,3.543%
3,O=C(NCC1(O)CCOc2ccccc21)Nc1ccccc1 (stereo not drawn),-14.8%
4,Cc1ccccc1CN1CCNC(=O)C1CC(=O)NCC1CCCCC1 (stereo not drawn),13.06%
5,O=C(c1ccc2c(c1)COC2)N1CCN(CC2CC2)CC1,-6.158%
6,CN1CCN2CCN(Cc3cnc(NCc4ccccc4)nc3)CC2C1 (stereo not drawn),2.574%
7,CCOCC(=O)NC1(c2cccc(Br)c2)CC1,-23.15%
8,NC(=O)c1cnc(NC2CCN(c3ccccc3)CC2)c(Cl)c1,-3.801%
9,COc1cc(C(=O)N(C)Cc2nccn2CC(F)(F)F)ccc1C,111.1%
10,CN(C)C(=O)CCCS(=O)(=O)Cc1cc(Cl)c2c(c1)OCO2,133.3%
11,O=C(CC1CC1)N1Cc2nccn2CC(Cn2ncccc2=O)C1 (stereo not drawn),90.4%
12,CCc1ccc(C(=O)NC2CCN(c3ccn(C)n3)C2)o1 (stereo not drawn),-10.19%
13,CC(C)C1COC2(CCN(Cc3ccco3)CC2)C1.O=C(O)C(F)(F)F (stereo not drawn),8.563%
14,CCN(Cc1nc2c(cnn2C)c(=O)[nH]1)Cc1ccccc1C,-3.933%
15,COc1ccc(F)cc1C(C)NC(=O)Nc1nnc(C)s1 (stereo not drawn),-6.536%
16,O=C(CN1CCNCC1)NCc1ccc2sccc2c1,-21.43%
17,CCCc1cc(C(=O)N(Cc2cccnc2)C[C@@H]2CCC(=O)N2)no1,-10.16%
18,Cc1cc2ccccc2n1CCC(=O)N1CCCCC1CCO (stereo not drawn),-1.29%
19,CN1CCCC2(CC1)CCN(C(=O)CCc1ccccc1F)CC2,-19.97%
20,CCN(Cc1ccccc1)C(=O)CCN1C[C@@H](C(=O)O)[C@H](C2CC2)C1,110.3%
21,O=C(c1cnccn1)N1CCN(Cc2cccnc2)c2ncccc2C1,97.13%
22,CN(CCCc1nccn1C)c1nccc(N2CCC(O)C2)n1 (stereo not drawn),13.17%
23,Cc1cc(C(=O)NCCN2CCC(C)CC2)nn1C(C)(C)C,102.5%
24,CC(C)CCN1Cc2c(C(=O)N3CCCC3)nn(C)c2C1.O=C(O)C(F)(F)F,4.332%
25,COc1ccc(-n2nnc(C(N)=O)n2)cc1,106.9%

row,Compound,Percent Effect
1,Cn1ccnc1SCCNC(=O)CC1CCc2ccccc21 (stereo not drawn),-4.259%
2,Cc1ccc(N2CCOCC3(CCCN(c4ncc(F)cn4)C3)C2)nn1 (stereo not drawn),110.3%
3,Cc1cc(NCCO)nc(N2CCCC2)c1C#N,-1.529%
4,Cc1c(C)c2c(c(C)c1O)CC[C@](C)(C(=O)O)O2 [(R)-TROLOX],132.5%
5,CN1CCc2[nH]nc(C(=O)N3CCCC4(CC3)CNC(=O)O4)c2C1 (stereo not drawn),1.077%
6,Cn1ncc2c1C(COCC1CC1)CN(Cc1nccs1)C2 (stereo not drawn),-9.049%
7,CCc1nnc(CNc2ccc(CC(=O)N3CCSCC3)cc2)o1,7.337%
8,COCc1nc(C(=O)N2CCN(c3nccc(OC)n3)CC2)cs1,-10.67%
9,O=C(CCC1CC1)N1C[C@@H](CN2CCCC2)[C@@H](CO)C1,-10.86%
10,Cc1nn(C(C)C)c(C)c1NC(=O)c1ccc(F)cc1,-6.824%
11,CCC1CN(Cc2nnc(C3CC3)o2)CCC(=O)N1Cc1ccccc1 (stereo not drawn),1.6%
12,COC[C@@]12CCC[C@@H]1CN(C(=O)N1CCCC1)C2,106.2%
13,N[C@@H]1c2ccccc2C2(CCN(C(=O)c3ccccc3O)CC2)[C@H]1O,0.509%
14,CC(C)(C)c1nnc(CSc2ccccn2)o1,4.822%
15,Cc1cc(C)n(NC(=O)c2ccccc2F)c(=O)c1,67.62%
16,O=C(O)C(F)(F)F.O=C(O)C(F)(F)F.O=C(O)C(F)(F)F.O=C(O)c1c(-c2cncnc2)ncc2c1CCN(Cc1cccnc1)C2,96.39%
17,N#Cc1c(SCCN2CCOCC2)sc2c(O)cc(O)nc12,143.1%
18,CCCC(=O)NC(C)c1nnc2n1CCC2 (stereo not drawn),66.57%
19,O=C(NC1CCN(CC2CC2)C1)c1ccc(N2CCC(O)CC2)cc1 (stereo not drawn),-2.601%
20,O=C(c1cc(-c2cccs2)nc2ccccc12)N1CCN(CCO)CC1,26.12%
21,CN1CCC(c2nnc3n2CCN(S(=O)(=O)c2ccccc2Cl)C3)CC1,149.5%
22,COCCN(CCN(C)C)C(=O)NC1CCc2ccccc2C1 (stereo not drawn),-2.569%
23,CCc1nc(C)c([C@H]2CN(C)C[C@@H]2C(=O)NCc2ccccc2OC)[nH]1,-8.879%
